51 compounds from ChEMBL document CHEMBL3988442, “University of Dundee, Small-Polar-MMV Screening Library” (2021) can be followed below.

Assay [1] deals with T1, Aspartate--tRNA(Asp/Asn) ligase (Mycobacterium tuberculosis (strain ATCC 25618 / H37Rv)) (UniProt P9WFW3).
T1 sequence (whole entry): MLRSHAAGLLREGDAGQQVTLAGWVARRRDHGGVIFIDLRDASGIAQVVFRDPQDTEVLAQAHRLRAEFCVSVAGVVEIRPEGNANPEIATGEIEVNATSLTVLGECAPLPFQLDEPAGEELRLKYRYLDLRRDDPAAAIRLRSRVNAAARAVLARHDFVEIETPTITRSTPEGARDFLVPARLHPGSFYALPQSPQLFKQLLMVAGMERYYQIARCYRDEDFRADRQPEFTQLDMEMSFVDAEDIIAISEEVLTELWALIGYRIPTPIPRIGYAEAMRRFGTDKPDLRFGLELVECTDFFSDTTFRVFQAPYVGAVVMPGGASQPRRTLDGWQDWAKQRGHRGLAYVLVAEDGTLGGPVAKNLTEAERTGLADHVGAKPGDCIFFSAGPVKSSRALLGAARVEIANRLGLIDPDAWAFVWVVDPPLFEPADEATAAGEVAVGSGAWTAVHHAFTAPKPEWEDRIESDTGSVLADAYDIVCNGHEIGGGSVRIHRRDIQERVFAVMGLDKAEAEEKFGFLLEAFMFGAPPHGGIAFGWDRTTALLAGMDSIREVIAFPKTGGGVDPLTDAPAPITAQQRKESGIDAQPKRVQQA
Briefly: Assay for Asp RNA synthetase-1 from Mycobacterium tuberculosis. Format: functional. The conditions noted are these: 30 µM. Details: scale not given: direction of the effect not stated beside the values.

Assay [2] has as its target Shiga toxin 2 (Escherichia coli O157:H7) (UniProt P09385+P09386). Kind of assay: E. coli 0.157:H7 Shiga Toxin SOP - stx2 screening assay. Format: functional. Details: scale not given: direction of the effect not stated beside the values. The conditions noted are these: 30 µM.

SMILES strings stand for the structures.

As to `CCC1=N[C@@]2(CC[C@@H]3CN(C(=O)Nc4ccc(F)cc4)C[C@@H]32)C(=O)N1`, the Percent Effect was 0.408% in assay [1] and 5.29% in assay [2].
For the compound `O=c1nc(SCc2ccncc2)c2c(n1CCO)CCCC2`, the Percent Effect in assay [1] is -6.81%; in assay [2], -5.81%.
Take `c1nc(COCC2CC2)c2n1CCCN(CC1CC1)C2`: the Percent Effect in assay [1] was -0.611%; in assay [2], -11.2%.
On the same counts, the results for `CCN1CCC(NC(=O)CN2CCc3c(nc(C4CC4)n3C)C2)CC1` are -3.88% and 7.04%.
As to `CN(Cc1nnc(C2CC2)n1C)C(=O)c1ccnc(OC2CCC2)c1`, the results for the Percent Effect in assay [1] and in assay [2] were -0.39% and 3.48%, respectively.
Regarding `CN(Cc1ccncc1)C(=O)Nc1cnn(CC2CCCO2)c1` (configuration not stated), the Percent Effect was 2.49% in assay [1] and -5.44% in assay [2].
With `CC1CN(CC(=O)Nc2cccnc2)CCN1c1nccs1` (configuration not stated), the Percent Effect in assay [1] amounted to 0.466%; in assay [2], 7.04%.
As to `COC[C@@H]1CC[C@H]2[C@H](CCN2S(=O)(=O)c2ccc(F)cc2)O1`, the figures for the Percent Effect in assay [1] and in assay [2] were 8.74% and -4.21%, respectively.
As for `CCCS(=O)(=O)N1CCN(c2cc(-n3cnc(C)c3C)nc(C)n2)CC1`, the results for the Percent Effect in assay [1] and in assay [2] were -3.39% and -17.5%, respectively.
On to `Cc1cc(C)c2nc(CN3CCCC(c4cc[nH]n4)C3)cc(O)c2c1` (configuration not stated), for which the Percent Effect turned out to be 4.05% in assay [1] and 0.0646% in assay [2].
`CC(=O)N1C[C@@H](c2ccsc2)[C@@H]2CN(Cc3ccccc3)CC[C@@H]21`: the Percent Effect in assay [1] was 2.13%; in assay [2], -20.6%.
On to `COc1ccc(OC)c(NC(=O)c2nc3ccccc3n(C)c2=O)c1`, for which the Percent Effect in assay [1] was 1.01%; in assay [2], -23.2%.
With `CCN1CCC(NC(=O)CN2CCCC2Cn2cncn2)CC1` (configuration not stated), the Percent Effect in assay [1] is -1.82%; in assay [2] it was -12.3%.
Take `COCCC(=O)N1CC[C@@H]2O[C@@H](C)C[C@H]2C1`: the values for the Percent Effect in assay [1] and in assay [2] were -0.28% and -0.0436%, respectively.
For the compound `COc1ccccc1C1CNC(=O)c2nc(-c3ncc[nH]3)[nH]c2C1` (configuration not stated), the Percent Effect in assay [1] is 2.38%; in assay [2], -14.6%.
The like results for `NC(=O)COc1cccc(C(=O)N2CCCC(n3ccnc3)C2)c1` (configuration not stated) were, in that order, 0.962% and -19.9%.
`Cn1ccnc1CN1CCN(CCOc2ccccc2C#N)CC1`: the Percent Effect is -0.506% in assay [1] and 16.8% in assay [2].
Turning to `CN1CCN(C(=O)c2ccc(=O)n(C)c2)c2ccccc21`, the Percent Effect in assay [1] was -7.61%; in assay [2], -16.6%.
For the compound `CCCNC(=O)c1sc(Nc2ccc(Cl)cn2)nc1C`, the Percent Effect was -4.04% in assay [1] and -46.7% in assay [2].
In the case of `CC(C)c1cc(C(=O)NCCN2CCCS2(=O)=O)n[nH]1`, the values for the Percent Effect in assay [1] and in assay [2] were -5.19% and -14.6%, respectively.
For the compound `CCOc1nnc(CN2CCOC(CNc3cccnn3)C2)s1` (configuration not stated), the Percent Effect is 4.86% in assay [1] and -50.9% in assay [2].
On the same counts, the results for `CC(CNC(=O)c1ccc(F)cc1Cl)N1CCCC1` (configuration not stated) are 0.39% and -4.69%.
With `CN(Cc1ncc(C(C)(C)C)o1)C1CCCN(c2cccnn2)C1` (configuration not stated), the values for the Percent Effect in assay [1] and in assay [2] were 0.143% and -9.94%, respectively.
The like results for `Cc1cc(C(=O)NCCn2nc3ccccn3c2=O)[nH]n1` were, in that order, -1.59% and -43.7%.
With `COC(=O)COc1nc(CC(C)C)c2c(c1C#N)CCCC2`, the figures for the Percent Effect in assay [1] and in assay [2] were -0.893% and -1.99%, respectively.
On the same counts, the results for `CC(C)Oc1cc(N2CCC(N3CCC(O)CC3)CC2)nc(N)n1` are -2.8% and 2.73%.
Regarding `O=C1[C@H]2CC[C@H](CN(Cc3ccccc3OC(F)F)C2)N1CC1CC1`, the figures for the Percent Effect in assay [1] and in assay [2] were 4.85% and 7.93%, respectively.
On to `O=C(c1ccc(C2CCCO2)s1)N1CCS(=O)(=O)CC1` (configuration not stated), for which the Percent Effect in assay [1] is 3.74%; in assay [2], -6.97%.
As for `O=C1NCCN1C1CCCN(Cc2coc(-c3ccc(F)cc3)n2)C1` (configuration not stated), the Percent Effect was -2.94% in assay [1] and -27.1% in assay [2].
Take `CCn1cc(NC(=O)NCC(O)c2ccccc2)cn1` (configuration not stated): the Percent Effect was -0.4% in assay [1] and -5.7% in assay [2].
Consider `Cc1ncsc1C(=O)NC1CCN(CCC(N)=O)CC1`, for which the Percent Effect is -2.4% in assay [1] and 13.9% in assay [2].
As for `c1ccc(CN2CC[C@@H]3O[C@H](COCc4ccncc4)CC[C@@H]32)nc1`, the figures for the Percent Effect in assay [1] and in assay [2] were -0.574% and -18%, respectively.
For `COc1ccc(CCN2CCN(C(=O)c3scnc3C)CC2)cc1`, the Percent Effect in assay [1] is 0.928%; in assay [2], 0.201%.
Turning to `CCCc1nc(C)cc(N2CCC3(CCC(=O)N(CC4CC4)C3)CC2)n1`, the Percent Effect was 3.82% in assay [1] and -18.5% in assay [2].
`Cc1ccc2oc(C(=O)N3CCCC(c4noc(C)n4)C3)cc2n1` (configuration not stated): the results for the Percent Effect in assay [1] and in assay [2] were -6.59% and -27.4%, respectively.
For the compound `COc1c(C2CCCN2C(=O)c2cncnc2C)c(C)nn1C` (configuration not stated), the figures for the Percent Effect in assay [1] and in assay [2] were 4.44% and -11.2%, respectively.
As to `O=C1CN(Cc2nnc(-c3ccccc3Br)o2)CCN1`, the results for the Percent Effect in assay [1] and in assay [2] were -4.51% and -24.1%, respectively.
Regarding `CN1CCCC(Cc2cncc(C(=O)NCC3CC3)c2)C1` (configuration not stated), the figures for the Percent Effect in assay [1] and in assay [2] were -1.03% and 2.18%, respectively.
On to `CC(C)(C)c1nnc(CN2CCCC(Cn3cncn3)C2)o1` (configuration not stated), for which the Percent Effect is 0.322% in assay [1] and 13% in assay [2].
On to `CS(=O)(=O)Cc1cccc(C(=O)N2CCCC(n3cccn3)C2)c1` (configuration not stated), for which the Percent Effect was -2.52% in assay [1] and -47.9% in assay [2].
As for `COc1ccc(C(=O)NCC(c2cccn2C)N2CCCC2)c(OC)c1` (configuration not stated), the Percent Effect in assay [1] was -4.85%; in assay [2], -22.3%.
On the same counts, the results for `c1ccc(C(OCCNC2CCc3ncnn3C2)c2ccccc2)cc1` (configuration not stated) are 2.94% and -14.7%.
Take `Cc1cc(CN2CCN(C(=O)NC(C)Cn3ccnc3)CC2)no1` (configuration not stated): the Percent Effect in assay [1] is -1.75%; in assay [2] it was 21%.
On the same counts, the results for `COCCCN(C)C1CCCN(Cc2noc(C)n2)C1` (configuration not stated) are -3.09% and -16.4%.
`CCNC(=O)N1CCCCC1CCO` (configuration not stated): the Percent Effect in assay [1] is -3.54%; in assay [2], -15.4%.
On to `CC(C)c1n[nH]c(C2CN(C(=O)C3=COCC3)CCO2)n1` (configuration not stated), for which the figures for the Percent Effect in assay [1] and in assay [2] were -3.88% and 17.2%, respectively.
The like results for `CC(O)CN1CCN(C(=O)c2cccn2Cc2ccncc2)CC1` (configuration not stated) were, in that order, -3.51% and 13.7%.
On the same counts, the results for `CN(c1ccncn1)C1CC2(CCN(C(=O)c3ccsc3)C2)C1` (configuration not stated) are -8.13% and -32.2%.
For `CN(Cc1ccco1)[C@@H]1CN(C(=O)c2ccnnc2)C[C@@H]2CCCO[C@@H]21`, the Percent Effect in assay [1] was -5.22%; in assay [2] it was -5.91%.
On the same counts, the results for `CCN(c1ccc(C(=O)NCCCN2CCCC2)cc1)S(=O)(=O)CC` are 2.52% and -46.4%.
For `CCC(O)CNC(=O)c1coc(COc2ccc3sc(C)nc3c2)n1` (configuration not stated), the Percent Effect in assay [1] was 5.32%; in assay [2] it was -27.2%.
